Among the data in PubChem BioAssay (Tox21) are Potency and outcome values, retold here.

Structures are written as SMILES. Where “and” joins values, the source holds several entries; their conditions need not be identical. Identical values can stand only once. Inconclusive results are not listed. Calls of active or inactive are those of the source. Unless noted, calls come from the whole dose curve; as a rule, active = well fitted curve in the direction sought with a large enough effect in the repeat runs; inconclusive = weak or mixed curves; inactive = no such curve, though single readings can be large; an effect the other way counts as inactive or inconclusive.

The nature of experiment [1]: qHTS assay for small molecule agonists of the p53 signaling pathway (AID 651631; calls by dose curve; note: nearly all actives have a fitted effect of over 15% in size). Summed up: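 Stably transfected HCT-116 cells (beta-lactamase behind p53 response elements) get compounds after a 5 h settling period; 16 h later at 37 °C, FRET substrate is loaded and fluorescence read after 2 h.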
Experiment [2] can be described thus: qHTS assay for small molecules that induce genotoxicity in human embryonic kidney cells expressing luciferase-tagged ATAD5 (AID 651632). Note: nearly all actives have a fitted effect of over 15% in size. Summed up: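 Luminescent reporter readout, HEK293T ATAD5-luc line: 16 hr drug exposure (37C, 5% CO2) followed by Amplite, 30 min RT.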
Experiment [3] can be described thus: qHTS assay for small molecule agonists of the p53 signaling pathway - cell viability (AID 651633; calls by dose curve; note: nearly all actives have a fitted effect of over 30% in size; note: potency is the fitted concentration of half-maximal effect). Summed up:
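p53RE-bla cells were treated with compound for 16 hours at 37 C. Cytotoxicity was then measured as CellTiter-Glo luminescence after 30 min at room temperature.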

Experiment [4] is described as follows: qHTS assay for small molecules that induce genotoxicity in human embryonic kidney cells expressing luciferase-tagged ATAD5 - cell viability (AID 651634; calls by dose curve; note: nearly all actives have a fitted effect of over 25% in size). In outline: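 Viability read: CellTiter-Fluor fluorescence, 30 min at 37C. Cells: HEK293T, luciferase-tagged ATAD5. Exposure: 15.5 hr, 37C, 5% CO2, compound or DMSO vehicle.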
Experiment [5] in a line: qHTS assay for small molecule disruptors of the mitochondrial membrane potential - cell viability (AID 720634; calls by dose curve; note: nearly all actives have a fitted effect of over 20% in size; note: potency is the fitted concentration of half-maximal effect). In outline: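 HepG2, 1 hr compound, 37 C. ATP luminescence via CellTiter-Glo, 30 min RT, same well as m-MPI.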
A short description of experiment [6]: qHTS assay for small molecule disruptors of the mitochondrial membrane potential (AID 720635). In outline:
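HepG2 cells exposed to compound 1 hr at 37C, then Mito-MPS dye 30 min. Ratio read of aggregate (540/590 nm) versus monomer (490/535 nm) fluorescence.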

A short description of experiment [7]: qHTS assay to test for compound auto fluorescence at 590 nm (red) in HepG2 cells (AID 720674). In outline: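 Seeding: 2,000 HepG2 cells/well, MEM/10% FBS, overnight 37 C. Dosing: compound vs DMSO. Incubation: 1 hr, 37 C, 5% CO2. Read: fluorescence 540 ex/590 em, Rose Bengal sodium as red reference.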
Experiment [8] can be described thus: qHTS assay to test for compound auto fluorescence at 535 nm (green) in HepG2 cells (AID 720675).
Experiment [9] can be described thus: qHTS assay to test for compound auto fluorescence at 460 nm (blue) in HEK293 cells (AID 720678). In outline: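 HEK293, 2,000 cells/well, 10% dialyzed FBS; attach 4-5 hr 37C; pin compound or DMSO; o/n 37C/5% CO2; fluorescence 405/460 nm; triamterene-equivalent units.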
Experiment [10] is described as follows: qHTS assay to test for compound auto fluorescence at 590 nm (red) in HEK293 cells (AID 720679). Summed up: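 Intensity at 540nm excitation and 590nm emission is reported as Rose Bengal sodium-equivalent autofluorescence. Measurements followed overnight exposure (37C, 5% CO2) of HEK293 cells, 2,000 per well, to 23 nL compound.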
A short description of experiment [11]: qHTS assay to test for compound auto fluorescence at 535 nm (green) in HEK293 cells (AID 720680).
Experiment [12] can be described thus: qHTS assay to test for compound auto fluorescence at 460 nm (blue) in HEK293 cell free culture (AID 720681). Summed up: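 Compounds were added to cell-free DMEM with 10% FBS and fluorescence read directly. The blue channel used 405 nm excitation and 460 nm emission, with triamterene as the reference fluorophore.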
The nature of experiment [13]: qHTS assay to test for compound auto fluorescence at 535 nm (green) in HEK293 cell free culture (AID 720682). In outline:
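Using fluorescein as calibrant, autofluorescence was quantified at 485/535 nm in cell-free DMEM containing 10% FBS after pintool addition of compound or vehicle.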

The nature of experiment [14]: qHTS assay to test for compound auto fluorescence at 590 nm (red) in HEK293 cell free culture (AID 720683). Summed up: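 Cell-free wells of DMEM with 10% FBS received compound, and intrinsic fluorescence was read at excitation/emission 540/590 nm. Values expressed as equivalence to Rose Bengal sodium.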
A short description of experiment [15]: qHTS assay to test for compound auto fluorescence at 460 nm (blue) in HepG2 cell free culture (AID 720685). Summed up:
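Compound (23 nL) or DMSO pinned into cell-free MEM with 10% FBS; blue fluorescence read at 405/460 nm excitation/emission, expressed as auto-fluorescence equivalency to triamterene.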

Experiment [16] is described as follows: qHTS assay to test for compound auto fluorescence at 535 nm (green) in HepG2 cell free culture (AID 720686).
The nature of experiment [17]: qHTS assay to test for compound auto fluorescence at 460 nm (blue) in HepG2 cells (AID 720687). Summed up:
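HepG2 cells in MEM with 10% FBS, attached overnight at 37 C, were exposed to compound or DMSO for 1 hr at 37 C, 5% CO2. Blue fluorescence was read at 405/460 nm, with triamterene as reference fluorophore.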

For experiment [18], the target named is Glucocorticoid receptor (Homo sapiens) (UniProt P04150). In words: qHTS assay to identify small molecule agonists of the glucocorticoid receptor (GR) signaling pathway (AID 720691; active = well fitted activation curve with a large enough effect in the signal ratio in the repeat runs, not every such curve was filed as active; the % refers to the signal ratio). Summed up: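 qHTS in GR-bla HeLa cells: 4 h settling at 37 C/5% CO2, 18 h compound incubation at 37 C, 2 h LiveBLAzer B/G FRET substrate at room temperature, fluorescence intensity measured.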
Glucocorticoid receptor (Homo sapiens), sequence (P04150 whole entry, looked up): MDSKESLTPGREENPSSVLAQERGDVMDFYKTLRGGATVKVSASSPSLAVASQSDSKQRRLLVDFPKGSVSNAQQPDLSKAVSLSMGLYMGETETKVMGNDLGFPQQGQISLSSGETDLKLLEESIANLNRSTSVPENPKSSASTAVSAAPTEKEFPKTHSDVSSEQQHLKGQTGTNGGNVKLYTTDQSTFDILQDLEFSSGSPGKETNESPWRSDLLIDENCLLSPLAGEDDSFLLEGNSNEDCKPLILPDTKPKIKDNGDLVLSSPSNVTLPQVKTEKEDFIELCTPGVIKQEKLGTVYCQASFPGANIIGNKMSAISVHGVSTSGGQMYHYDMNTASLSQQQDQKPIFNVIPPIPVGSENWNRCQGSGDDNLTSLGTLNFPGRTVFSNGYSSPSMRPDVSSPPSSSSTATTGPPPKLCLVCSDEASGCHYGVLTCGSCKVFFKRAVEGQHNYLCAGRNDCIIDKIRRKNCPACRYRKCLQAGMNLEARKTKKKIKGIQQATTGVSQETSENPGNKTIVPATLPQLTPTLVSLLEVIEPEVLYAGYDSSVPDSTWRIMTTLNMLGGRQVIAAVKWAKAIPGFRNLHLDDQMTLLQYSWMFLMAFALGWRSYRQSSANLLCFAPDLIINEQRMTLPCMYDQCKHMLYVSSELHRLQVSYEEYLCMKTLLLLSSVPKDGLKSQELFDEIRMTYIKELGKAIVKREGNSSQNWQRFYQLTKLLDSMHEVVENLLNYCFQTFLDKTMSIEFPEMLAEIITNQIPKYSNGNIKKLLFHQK

Experiment [19] has the same target. In words: qHTS assay to identify small molecule antagonists of the glucocorticoid receptor (GR) signaling pathway (AID 720692; active = well fitted inhibition curve with a large enough effect in the signal ratio in the repeat runs, not every such curve was filed as active; the % refers to the signal ratio). Summed up: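 Inhibition of glucocorticoid signalling is measured in HeLa cells with a GRE-controlled beta-lactamase reporter; cells are co-treated with compound and 5 nM dexamethasone (final) for 18 h before FRET substrate readout.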

Experiment [20] can be described thus: qHTS assay to test for compound auto fluorescence at 590 nm (red) in HepG2 cell free culture (AID 720684). In outline:
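Compounds are added to culture medium (MEM, 10% FBS) lacking cells, then fluorescence is read at excitation 540 nm, emission 590 nm, with Rose Bengal sodium as the equivalency standard.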

On to `O=C(O)CP(=O)(O)O`, for which the Potency entry in [1], in experiment [2], in experiment [3], in experiment [4], in experiment [5] and in experiment [6] was “inactive” in each case. The Potency result in experiment [8], in experiment [9], in experiment [11], in experiment [12], in [13] and in experiment [15] was “inactive” in each case. The Potency entry in experiment [16], in experiment [17], in [18] and in experiment [19] was “inactive” in each case. The compound was called inactive in [7], in [10] and in [14].
Regarding `O=S(=O)(O)c1ccc2nc(-c3ccccc3)[nH]c2c1`, the Potency result in experiment [1], in [2], in [4], in experiment [6], in [8] and in [9] was “inactive” each time. Moreover, the Potency result in [11], in experiment [12], in experiment [13], in experiment [15], in [16] and in [17] was “inactive” throughout. For the same compound, the Potency in experiment [3] was 9.44 µM (active) and 26 µM (active); in experiment [5], 9.44 µM (active) and 26 µM (active). Also, the compound was classed as inactive in experiment [7], in experiment [10], in experiment [14] and in experiment [20].
As to `CCCCC/C=C/CC1CC(=O)OC1=O` (stereo not drawn), the Potency entry in [1], in experiment [2], in experiment [3], in [4], in experiment [5] and in experiment [8] was “inactive” each time. Moreover, the Potency result in experiment [9], in experiment [11], in experiment [12], in experiment [13], in [15] and in [16] was “inactive” each time. In addition, the compound was called inactive in experiment [7], in [10], in [14] and in [20].
With `Cc1cccc2n[nH]nc12`, the Potency entry in experiment [1], in experiment [2], in [3], in experiment [4], in experiment [5] and in experiment [6] was “inactive” each time. In addition, the Potency result in experiment [8], in experiment [9], in experiment [11], in experiment [12], in experiment [13] and in experiment [16] was “inactive” in each case. In addition, the Potency entry in experiment [17] was “inactive”. Moreover, the compound was called inactive in experiment [7], in [10], in [14] and in [20].
For `CC(C)(C)NCC(O)c1cc(O)cc(O)c1` (stereo not drawn), the Potency entry in [1], in [2], in experiment [3], in experiment [4], in experiment [5] and in experiment [6] was “inactive” in each case. In addition, the Potency entry in [8], in experiment [9], in experiment [11], in experiment [12], in experiment [13] and in experiment [16] was “inactive” in each case. In addition, the outcome in experiment [7], in [10] and in experiment [14] was inactive.
For the compound `CCN1CCCC1CNC(=O)c1cc(S(=O)(=O)CC)c(N)cc1OC` (stereo not drawn), the Potency entry in [1], in experiment [2], in experiment [3], in experiment [4], in [5] and in experiment [6] was “inactive” each time. Besides, the Potency entry in experiment [8], in experiment [9], in experiment [11], in experiment [12], in [13] and in [15] was “inactive” each time. For the same compound, the Potency entry in experiment [16], in [18] and in experiment [19] was “inactive” each time. Besides, the call in [7], in experiment [10], in experiment [14] and in [20] was inactive.
As to `CCN(CC)C(=O)Nc1ccc(OCC(O)CNC(C)(C)C)c(C(C)=O)c1` (stereo not drawn), the Potency entry in experiment [1], in [2], in [3], in [4], in [5] and in experiment [8] was “inactive” each time. Moreover, the Potency entry in [9], in [11], in experiment [12], in experiment [13], in experiment [15] and in experiment [16] was “inactive” in each case. The Potency result in experiment [18] and in experiment [19] was “inactive” each time. In addition, the compound was classed as inactive in experiment [7], in [10], in [14] and in experiment [20].
Turning to `CC(C)(C)c1ccccc1`, the Potency entry in experiment [1], in [2], in experiment [3], in [4], in experiment [5] and in experiment [8] was “inactive” throughout. For the same compound, the Potency entry in experiment [9], in experiment [11], in [12], in [13], in experiment [16] and in experiment [17] was “inactive” throughout. Moreover, the compound was called inactive in [7], in experiment [10], in experiment [14] and in experiment [20].
